According to PubChem BioAssay AID1159580 (chemical genetic matrix, 2015):
The whole screen tested about 5,500 compounds, of which about 2,000 (36%) were called active. Inconclusive results (about 18%) are left out. No stated cut-off is given here; in the data, active means normalized growth mostly below about 0.91 (no sharp cut-off); inconclusive means no clear call, values can overlap the other calls; inactive means mostly above about 0.92. The list shows a part of the results.

Experiment: chemical genetic growth profiling, strain panel (AID 1159580);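 further: tested at 20 µM; growth read once vehicle control cultures reached saturation at 30 °C; 1 = growth at the plate median or of vehicle wells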
Conditions: S. cerevisiae deletion strains, growth OD
[1] = locus YAR019C, strain CDC15, stronger effect = lower value
[2] = locus YBL105C, strain PKC1, stronger effect = lower value
[3] = locus YBR135W, strain CKS1, stronger effect = lower value
[4] = locus YBR136W, strain MEC1, stronger effect = lower value
[5] = locus YBR160W, strain CDC28, stronger effect = lower value
[6] = locus YDL017W, strain CDC7, stronger effect = lower value
[7] = locus YDL028C, strain MPS1, stronger effect = lower value
[8] = locus YDL101C, strain DUN1, stronger effect = lower value
[9] = locus YDL108W, strain KIN28, stronger effect = lower value
[10] = locus YDL132W, strain cdc53, stronger effect = lower value
[11] = locus YDL214C, strain PRR2, stronger effect = lower value
[12] = locus YDR052C, strain DBF4, stronger effect = lower value
[13] = locus YDR054C, strain cdc34, stronger effect = lower value
[14] = locus YDR226W, strain ADK1, stronger effect = lower value
[15] = locus YDR477W, strain SNF1, stronger effect = lower value
[16] = locus YER123W, strain YCK3, stronger effect = lower value
[17] = locus YER133W, strain GLC7, stronger effect = lower value
[18] = locus YFL009W, strain cdc4, stronger effect = lower value
[19] = locus YFL029C, strain CAK1, stronger effect = lower value
[20] = locus YFR003C, strain YPI1, stronger effect = lower value
[21] = locus YFR019W, strain FAB1, stronger effect = lower value
[22] = locus YFR028C, strain CDC14, stronger effect = lower value
[23] = locus YGR040W, strain KSS1, stronger effect = lower value
[24] = locus YGR052W, strain FMP48, stronger effect = lower value
[25] = locus YGR092W, strain DBF2, stronger effect = lower value
[26] = locus YHR030C, strain SLT2, stronger effect = lower value
[27] = locus YHR079C, strain IRE1, stronger effect = lower value
[28] = locus YHR082C, strain KSP1, stronger effect = lower value
[29] = locus YHR205W, strain SCH9, stronger effect = lower value
[30] = locus YIL147C, strain SLN1, stronger effect = lower value
[31] = locus YJL095W, strain BCK1, stronger effect = lower value
[32] = locus YJL128C, strain PBS2, stronger effect = lower value
[33] = locus YJL157C, strain FAR1, stronger effect = lower value
[34] = locus YJR016C, strain ILV3, stronger effect = lower value
[35] = locus YJR066W, strain TOR1 (second series), stronger effect = lower value
[36] = locus YJR066W, strain TOR1, stronger effect = lower value
[37] = locus YKL048C, strain ELM1, stronger effect = lower value
[38] = locus YKL067W, strain YNK1, stronger effect = lower value
[39] = locus YKL101W, strain HSL1, stronger effect = lower value
[40] = locus YKL193C, strain SDS22, stronger effect = lower value
[41] = locus YKL203C, strain TOR2, stronger effect = lower value
[42] = locus YLR113W, strain HOG1, stronger effect = lower value
[43] = locus YLR133W, strain CKI1, stronger effect = lower value
[44] = locus YLR403W, strain SFP1, stronger effect = lower value
[45] = locus YML070W, strain DAK1, stronger effect = lower value
[46] = locus YMR001C, strain CDC5, stronger effect = lower value
[47] = locus YMR205C, strain PFK2 (second series), stronger effect = lower value
[48] = locus YMR277W, strain FCP1, stronger effect = lower value
[49] = locus YNL006W, strain LST8, stronger effect = lower value
[50] = locus YNL020C, strain ARK1, stronger effect = lower value
[51] = locus YNL161W, strain CBK1, stronger effect = lower value
[52] = locus YNL183C, strain NPR1, stronger effect = lower value
[53] = locus YNL207W, strain RIO2, stronger effect = lower value
[54] = locus YNL222W, strain SSU72, stronger effect = lower value
[55] = locus YNL307C, strain MCK1 (second series), stronger effect = lower value
[56] = locus YOL078W, strain AVO1, stronger effect = lower value
[57] = locus YOL136C, strain PFK27, stronger effect = lower value
[58] = locus YOR061W, strain CKA2, stronger effect = lower value
[59] = locus YOR119C, strain RIO1, stronger effect = lower value
[60] = locus YOR231W, strain MKK1, stronger effect = lower value
[61] = locus YOR329C, strain SCD5, stronger effect = lower value
[62] = locus YPL031C, strain PHO85, stronger effect = lower value
[63] = locus YPL153C, strain RAD53, stronger effect = lower value
[64] = locus YPL204W, strain HRR25, stronger effect = lower value
[65] = locus YPL209C, strain IPL1, stronger effect = lower value
[66] = locus YPL256C, strain CLN2, stronger effect = lower value
[67] = locus YPR025C, strain CCL1, stronger effect = lower value
[68] = locus YPR106W, strain ISR1, stronger effect = lower value
[69] = locus YPR111W, strain DBF20, stronger effect = lower value
[70] = strain NNK1, stronger effect = lower value
[71] = strain TSCII, stronger effect = lower value

Measured: normalized growth

COC(=O)C1=C(C)NC(C)=C(C(=O)OC)C1c1ccc(Cl)cc1Cl
inactive: [1] 0.973 | [2] 0.976 | [3] 0.971 | [4] 0.976 | [5] 0.981 | [6] 0.979 | [7] 0.977 | [8] 0.973 | [9] 0.967 | [10] 0.967 | [11] 0.917 | [12] 0.986 | [13] 0.967 | [14] 0.972 | [15] 0.909 | [16] 0.887 | [17] 0.889 | [18] 0.968 | [19] 0.969 | [20] 0.98 | [21] 0.949 | [22] 0.974 | [23] 0.914 | [24] 0.989 | [25] 0.88 | [26] 0.99 | [27] 0.963 | [28] 0.97 | [29] 0.943 | [30] 0.961 | [31] 0.961 | [32] 0.98 | [33] 0.928 | [34] 0.972 | [35] 0.908 | [36] 0.999 | [37] 0.949 | [38] 0.947 | [39] 0.936 | [40] 0.978 | [41] 0.975 | [42] 0.912 | [43] 0.956 | [44] 0.88 | [45] 0.911 | [46] 0.972 | [47] 0.956 | [48] 0.978 | [49] 0.973 | [50] 0.94 | [51] 0.987 | [52] 0.985 | [53] 0.973 | [54] 0.973 | [55] 0.947 | [56] 0.991 | [57] 0.918 | [58] 0.93 | [59] 0.945 | [60] 0.933 | [61] 0.984 | [62] 0.884 | [63] 0.866 | [64] 0.898 | [65] 0.985 | [66] 0.971 | [67] 0.979 | [68] 0.975 | [69] 0.975 | [70] 0.977 | [71] 0.968

CCOC(=O)C1=C(N)OC2=C(C(=O)CC(C)(C)C2)C1c1ccc(Cl)cc1Cl (configuration not stated)
inactive: [1] 0.984 | [2] 0.982 | [3] 0.978 | [4] 0.981 | [5] 0.964 | [6] 0.978 | [7] 0.98 | [8] 0.966 | [9] 0.978 | [10] 0.975 | [11] 0.968 | [12] 0.979 | [13] 0.965 | [14] 0.978 | [15] 0.95 | [16] 0.927 | [17] 0.959 | [18] 0.974 | [19] 0.981 | [20] 0.982 | [21] 0.956 | [22] 0.976 | [23] 0.954 | [24] 1.08 | [25] 0.973 | [27] 0.943 | [28] 1.01 | [29] 0.953 | [30] 0.984 | [31] 0.904 | [32] 0.975 | [33] 0.976 | [34] 0.99 | [35] 0.95 | [36] 0.947 | [37] 0.948 | [38] 0.959 | [39] 0.963 | [40] 0.973 | [41] 1 | [42] 0.934 | [43] 0.961 | [44] 0.964 | [45] 0.944 | [46] 0.984 | [47] 0.976 | [48] 0.98 | [49] 0.987 | [50] 0.95 | [51] 0.983 | [52] 0.934 | [53] 0.989 | [54] 0.977 | [55] 0.947 | [56] 0.979 | [57] 0.952 | [58] 0.958 | [59] 1.06 | [60] 0.953 | [61] 0.976 | [62] 0.948 | [63] 0.952 | [64] 0.933 | [65] 0.966 | [66] 0.876 | [67] 0.979 | [68] 0.979 | [69] 0.964 | [70] 0.973 | [71] 0.982
active: [26] 0.804
